Reference: PubChem BioAssay (Tox21)
Results filed as inconclusive are left out. Values without a mark were called inactive. The source made the active and inactive calls. Calls come from the whole dose curve; as a rule, active = well fitted inhibition curve with a large enough effect in the repeat runs; inconclusive = weak or mixed curves, or effect the other way; inactive = no such curve, though single readings can be large or run the other way.

Experiment: qHTS assay to identify small molecule antagonists of the retinoic acid receptor (RAR) signaling pathway (AID 1159552; note: nearly all actives have a fitted effect of over 50% in size)
Details: C3RL4 RARE luciferase reporter, retinol-stimulated, 6 h; series mostly up to 92.4 µM; activity, negative = inhibition: at the top concentration
From the text: National Center for Advancing Translational Sciences [NCATS]
NIH Chemical Genomics Center [NCGC]
U.S. Environmental Protection Agency [EPA]
National Institutes of Environmental Health Sciences [NIEHS]
National Toxicology Program [NTP]
U.S. Food and Drug Administration [FDA]
All-trans Retinoic acid (atRA) is the potent natural metabolite of retinol and plays an important role in normal embryonic development and maintenance of cellular phenotype in adult animals. atRA is the activating ligand for the retinoic acid receptors (RARs) which form heterodimers with retinoid X receptors (RXRs) on the retinoic acid response element (RARE). Through activation of the RAR/RXRs nuclear receptors, atRA regulates the transcription of a large number of protein-coding genes and regulatory RNAs. Intracellular levels of atRA are controlled by the retinol signaling pathway (RSP) that regulates the biosynthesis and catabolism of atRA to maintain physiological levels. Chemicals that interfere with the RSP can cause abnormal intracellular levels of atRA and therefore are potential developmental toxicants. To assess compounds for the potential adverse effect on embryonic development through interfering with retinol signaling, a cell-based RARE luciferase reporter gene assay was used. C3RL4 cell line (OARSA/CFSAN/FDA, Laurel, MD) was used to screen Tox21 10K compound library for identifying inhibitors of the RSP.
Tox21 Assay Protocol Summary:
C3RL4 cells were seeded at 1,000/well in 4 uL of assay medium into white solid 1,536-well tissue culture plates (Greiner Bio-One North America Inc. Monroe, NC) using a Multidrop Combi (Thermo Scientific, Waltham, MA) dispenser. After incubation at 37 C and 5% CO2 for an overnight, 23 nL of compounds dissolved in DMSO, positive control or DMSO only were transferred by a Pintool station (Kalypsys, San Diego, CA). One ul of 1 uM (final concentration) of Retinol was added right after the compound addition by using a Flying Reagent Dispenser (FRD) (Aurora Discovery, San Diego, CA). After 6 hr incubation at 37 C and 5% CO2, 5 uL of Amplite Luciferase reagent (AAT Bioquest Inc. Sunnyvale, CA) was added to each assay plate using an FRD. Luminescence was quantified on a ViewLux plate reader (PerkinElmer, Waltham, MA) after 30 min incubation at room temperature.
% is set by controls: 0 for no effect and ±100 for the full control effect.

**Q.** For O=C(OCC1CCC2OC2C1)C1CCC2OC2C1 (stereo not given), which outcome is on record?
**A.** inactive

**Q.** With CC(=O)Oc1ccc(C)cc1 as the molecule, how does the outcome read?
**A.** inactive

**Q.** Which outcome does the source give for CCCCCCCCCCCCCCCC(=O)OC(C)C here?
**A.** inactive

**Q.** For COc1ccc(CCC(C)=O)cc1, which outcome is on record?
**A.** inactive

**Q.** Which outcome does the source give for COc1ccc(C)cc1N here?
**A.** inactive

**Q.** Which outcome does the source give for COc1ccc([N+](=O)[O-])cc1N here?
**A.** inactive

**Q.** With O=C1C(c2[nH]c3ccccc3c2O)=Nc2ccccc21 as the molecule, how does the outcome read?
**A.** inactive

**Q.** For CCCCCCO, which outcome is on record?
**A.** inactive

**Q.** With N[C@H](Cc1c[nH]c2ccccc12)C(=O)O as the molecule, how does the outcome read?
**A.** inactive

**Q.** Which outcome does the source give for c1ccc2c(c1)Cc1ccccc1-2 here?
**A.** inactive

**Q.** For O=S(=O)(O)c1ccccc1, which outcome is on record?
**A.** inactive

**Q.** For C=Cc1ccc(C)cc1, which outcome is on record?
**A.** inactive

**Q.** For CC(=O)OC1CC(C)OC(C)O1 (stereo not given), which outcome is on record?
**A.** inactive

**Q.** With CC(C)CCCCCCCOC(=O)CCCCC(=O)OCCCCCCCC(C)C as the molecule, how does the outcome read?
**A.** inactive

**Q.** With NCCNCCN as the molecule, how does the outcome read?
**A.** inactive

**Q.** With CC1(C)NC(=O)NC1=O as the molecule, how does the outcome read?
**A.** inactive

**Q.** For CN(C)c1ccc(Cc2ccc(N(C)C)cc2)cc1, which outcome is on record?
**A.** inactive

**Q.** With CCOC(=O)c1ccc(N)cc1 as the molecule, how does the outcome read?
**A.** inactive

**Q.** For O=C(O)c1ccc(S(=O)(=O)N(Cl)Cl)cc1, which outcome is on record?
**A.** inactive

**Q.** Which outcome does the source give for NCCCCCCN here?
**A.** inactive

**Q.** Which outcome does the source give for NCCN1CCNCC1 here?
**A.** inactive

**Q.** For Cc1ccc(C(C)C)c(O)c1, which outcome is on record?
**A.** inactive

**Q.** Which outcome does the source give for Cc1ccc([N+](=O)[O-])cc1S(=O)(=O)O here?
**A.** inactive

**Q.** With CCCCCCCCCCCCCCCCO as the molecule, how does the outcome read?
**A.** inactive

**Q.** Which outcome does the source give for O=c1[nH]cnc2[nH]ncc12 here?
**A.** inactive

**Q.** Which outcome does the source give for CC1(C)CC(N)CC(C)(CN)C1 (stereo not given) here?
**A.** inactive

**Q.** Which outcome does the source give for CC(=O)CCC=C(C)C here?
**A.** inactive

**Q.** Which outcome does the source give for CC(CCO)CC(C)(C)C (stereo not given) here?
**A.** inactive

**Q.** For O=C1CCCC1, which outcome is on record?
**A.** inactive

**Q.** Which outcome does the source give for CCOCCOCCOCCO here?
**A.** inactive

**Q.** With CCCCCCC=O as the molecule, how does the outcome read?
**A.** inactive

**Q.** Which outcome does the source give for O=S(=O)(O)c1ccc(N=Nc2c(O)ccc3cc(S(=O)(=O)O)ccc23)cc1 here?
**A.** inactive

**Q.** With CC1(C)OC[C@@H]2O[C@@]3(C(=O)O)OC(C)(C)O[C@H]3[C@@H]2O1 as the molecule, how does the “activity, negative = inhibition” value read?
**A.** -6.32% [at 42.5 µM]

**Q.** Which “activity, negative = inhibition” value does the source give for O=C(O)c1ccc(C(=O)O)c(C(=O)O)c1 here?
**A.** 12.2%

**Q.** Which “activity, negative = inhibition” value does the source give for Brc1ccc(Br)c(Br)c1 here?
**A.** -8.87%

**Q.** With CC(C)(C)c1cc(Cc2cc(C(C)(C)C)c(O)c(C(C)(C)C)c2)cc(C(C)(C)C)c1O as the molecule, how does the outcome read?
**A.** inactive

**Q.** For COC(=O)c1cccnc1, which outcome is on record?
**A.** inactive

**Q.** With NC(=S)NNC(N)=S as the molecule, how does the outcome read?
**A.** inactive

**Q.** Which outcome does the source give for CC(=O)CC(C)(C)O here?
**A.** inactive

**Q.** Which “activity, negative = inhibition” value does the source give for CC(=O)OCc1ccccc1 here?
**A.** 15.7%
